Assay outcomes: PubChem BioAssay, Broad Institute
MITF act – increases MITF-driven TRPM1 promoter luciferase signal | SK-MEL-5 TRPM1-promoter luciferase, 24 h; % of positive control, neutral wells = 0 | activation, % at 12.5 µM | 300,000 compounds, 0.75% hits | AID 588334;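 active = mean activation of at least 80% with every replicate also reaching 80%; inconclusive = mean reaches 80% but some replicate falls short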;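 also: 0% = neutral control wells and 100% = parthenolide positive control wells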
esBAF inh – inhibitors of esBAF chromatin remodeling in mouse ES cells; Bmi1-luciferase knock-in reporter, 24 h; 100% = twice the neutral-well signal; reporter increase, % at 12.5 µM; 350,000 compounds, 2% hits; AID 602393; in the data active = activation above about 40%; inconclusive = no clear call, values can overlap the other calls;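 also: 0% = median of the plate's neutral control wells and 100% = double that signal; a rise in the Bmi1 reporter signal indicates esBAF inhibition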
Wnt bcat act – Wnt/beta-catenin pathway activation | Wnt/beta-catenin reporter cell assay, activator, plate reader | activation, % at 9.35 µM | 300,000 compounds, 1.2% hits | AID 743398; in the data active = activation above about 30%, passing the limit was not always enough; inconclusive = no clear call, values can overlap the other calls;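 also: 0% = neutral control wells and 100% = positive control wells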
rRNA inh HTS – inhibits bacterial ribosomal RNA function over humanized ribosomes | E. coli WT GFP vs humanized-ribosome RFP mutants, fluorescence, 24 h; stronger effect = lower value; DMSO median 0, no signal -100 | GFP signal change (wild-type ribosome), % (no concentration beside the values) | 350,000 compounds, 1.6% hits | AID 720706;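 active = significant combined selectivity score with lowered wild-type GFP, culture density cut under 30%, mutant RFP and density less affected; inactive = any of these conditions unmet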
AF4-AF9 inh – inhibitors of human MLL-AF4/AF9 interaction. P42568. AlphaScreen, biotin-AF4 peptide binding to FLAG-AF9. inhibition, % at 10 µM. 350,000 compounds, 0.47% hits;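 active = every replicate reaching a set inhibition limit, whatever the replicate mean, cut at about 25% in these data; inconclusive = mean inhibition reaches that limit but some replicates miss it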;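 also: 0% = plate neutral control median and 100% = total signal loss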
Target sequence (P42568 whole entry, looked up): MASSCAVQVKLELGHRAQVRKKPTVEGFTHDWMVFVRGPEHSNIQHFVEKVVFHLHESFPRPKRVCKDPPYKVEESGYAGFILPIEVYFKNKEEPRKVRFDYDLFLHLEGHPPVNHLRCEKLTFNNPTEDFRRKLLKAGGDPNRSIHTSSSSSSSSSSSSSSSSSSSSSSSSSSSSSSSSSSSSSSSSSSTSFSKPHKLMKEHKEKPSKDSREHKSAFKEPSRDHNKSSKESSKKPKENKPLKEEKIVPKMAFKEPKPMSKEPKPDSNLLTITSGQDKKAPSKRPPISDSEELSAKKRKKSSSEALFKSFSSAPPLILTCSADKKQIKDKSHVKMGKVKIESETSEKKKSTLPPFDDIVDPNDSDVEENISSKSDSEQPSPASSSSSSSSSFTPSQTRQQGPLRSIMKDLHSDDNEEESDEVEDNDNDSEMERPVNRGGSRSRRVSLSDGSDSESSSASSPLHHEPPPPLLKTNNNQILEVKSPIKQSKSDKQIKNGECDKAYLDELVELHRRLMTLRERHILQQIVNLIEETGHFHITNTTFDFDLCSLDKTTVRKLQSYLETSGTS
HepG2 cytotox – kills or reduces viability of HepG2 cells | 30 tested, under 10 active | activity change, negative = cytotoxicity, unspecified at 26 µM | AID 743480 | ATP luminescence, 72 h | shares compounds with rRNA inh HTS;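 active = compounds whose fitted half-maximal signal-loss concentration is at most twice their highest valid dose; inconclusive = flat curve with 30 to 70% signal loss, or poor fit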
AID977621 – growth inhibition of wild-type GFP E. coli, dose response, H69 mutant RFP, cherry-pick | activity change, negative = inhibition at 50 µM | shares compounds with rRNA inh HTS | E. coli wild-type GFP strain growth, fluorescence, 24 h | 1,900 tested, under 10 active;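 active = Wild-type ribosome reporter drop at least double the humanized mutant ribosome reporter drop, growth loss under a set limit; inconclusive = no clear call, values can overlap the other calls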;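 also: wild-type GFP and H69 mutant RFP strains grown together 50/50 in each well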
AID977628 – growth of wild-type and h24-humanized E. coli strains – h24 mutant RFP vs wild-type GFP, cherry-pick, dose response; 1,900 tested, under 10 active; activity change, negative = inhibition at 50 µM; shares compounds with rRNA inh HTS; AID 977628; E. coli WT GFP strain growth, fluorescence, 24 h;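 active = compound lowering the normal-ribosome reporter at least twice as much as the humanized-ribosome reporter, growth loss under a set limit; inconclusive = no clear call, values can overlap the other calls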;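 also: wild-type GFP and h24 humanized RFP strains co-cultured 1 to 1 per well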
Starred values were filed as active, the others as inactive. The list is not random: actives were taken first. Their share in the collection is about 3.7%.

For Cc1ccc(-c2noc(-c3ccccc3C(=O)NCc3ccco3)n2)cc1 the results were Wnt bcat act 0.7, rRNA inh HTS 6.1 and AF4-AF9 inh -2.6.
For COc1ccc(NC(=S)Nc2ccc3nsnc3c2)cc1 the results were MITF act 15.8 and Wnt bcat act 28.2.
`CC1(Cc2ccccc2C#N)C(=O)Nc2cc(-c3ccccc3Cl)ccc21` (stereo not given) gave esBAF inh -0.4, Wnt bcat act -2.8, rRNA inh HTS -11.1*, AF4-AF9 inh 0.3 and HepG2 cytotox 8.46.
Screening CC(C)CC#Cc1ccc([C@@H]2[C@@H](CO)N3C(=O)CN(C(=O)Cc4ccccc4)C[C@@H]23)cc1 returned rRNA inh HTS -38.0*, AF4-AF9 inh 2.2, AID977621 1.08 and AID977628 inconclusive.
`Cc1cc(C)n(C(=O)CNC(=O)CCc2ccccc2)n1` gave esBAF inh -0.9.
`O=C(NCc1ccc2c(c1)OCO2)C1CCCN1S(=O)(=O)c1ccc(Cl)cc1` (stereo not given) gave MITF act 2.1, Wnt bcat act -0.1, rRNA inh HTS -19.0*, AF4-AF9 inh 2.3 and AID977621 -24.2.
For CC(C)C#Cc1ccc([C@@H]2[C@H](CO)N3C(=O)CN(C(=O)Cc4ccccc4)C[C@@H]23)cc1 the results were rRNA inh HTS -0.7 and AF4-AF9 inh 0.1.
O=C(CSc1ccc2c(c1)OCCO2)Nc1ccc(Br)cn1 was read as MITF act -1.2, esBAF inh 0.9, Wnt bcat act -0.8, rRNA inh HTS -10.1 and AF4-AF9 inh -2.7.
Screening O=[N+]([O-])c1ccc2c(c1)S(=O)c1ccccc1-2 (stereo not given) returned MITF act 0.5, esBAF inh -7.4, Wnt bcat act -0.4, rRNA inh HTS -22.8*, AF4-AF9 inh -0.8, AID977621 -24.9 and AID977628 -14.4.
`C[C@@H]1CCCCO[C@H](CN(C)C(=O)CCCN(C)C)[C@@H](C)CN([C@@H](C)CO)C(=O)c2cc(NC(=O)Nc3cccc4ccccc34)ccc2O1` gave esBAF inh -0.7, rRNA inh HTS -38.9*, AF4-AF9 inh 17.9, AID977621 -8.13 and AID977628 inconclusive.
Screening CCn1c(SCC(=O)Nc2ccc(OC)cc2)nc2nc3c(cc2c1=O)CCCC3 returned Wnt bcat act -1.9, rRNA inh HTS -27.9*, AF4-AF9 inh -3.2, AID977621 0.299 and AID977628 inconclusive.
CC(=O)Cc1cc(O)c2ccccc2c1OC(=O)c1ccc(Br)cc1 was read as MITF act -18.3, esBAF inh 8.3, Wnt bcat act 2.7, rRNA inh HTS -14.5*, AID977621 6.87 and AID977628 0.516.
For Cn1c(C(=O)NCCCN2CCN(c3ccccc3F)CC2)cc2c(=O)[nH]c3ccccc3c21 the results were MITF act 2.6 and esBAF inh -6.8.
Screening O=C(CN(CCO)c1ccccc1)Nc1cccc(S(=O)(=O)N2CCCC2)c1 returned MITF act -1.2, esBAF inh 4.0, Wnt bcat act -0.1, rRNA inh HTS -22.9*, AF4-AF9 inh 1.8 and AID977628 inconclusive.
`Cc1cccc(-c2noc(-c3ccccc3C(=O)NCc3ccco3)n2)c1` gave MITF act 25.5, esBAF inh -5.5, Wnt bcat act 3.2, rRNA inh HTS -33.3*, AF4-AF9 inh 2.3, AID977621 -17.2 and AID977628 -14.2.
Screening O=C(CCNc1cccc(Cl)c1)c1cccs1 returned MITF act 9.5, Wnt bcat act 12.8, rRNA inh HTS -20.5*, AF4-AF9 inh -15.5, AID977621 -11.9 and AID977628 -7.1.
C[C@@H]1CN([C@H](C)CO)C(=O)CCCn2nncc2CO[C@@H]1CN(C)C(=O)Nc1ccc(C(F)(F)F)cc1 was read as esBAF inh -0.2, rRNA inh HTS -17.7*, AF4-AF9 inh -0.4, AID977621 -15.4 and AID977628 inconclusive.
For CCCC#Cc1ccc([C@H]2[C@H]3CN(S(=O)(=O)c4ccccc4C)CCCCN3[C@H]2CO)cc1 the results were rRNA inh HTS -1.6 and AF4-AF9 inh -2.3.
`Cc1nonc1C1CCCN1C(=O)c1cc(COc2ccc(F)cc2F)on1` (stereo not given) gave MITF act 77.3, Wnt bcat act 14.3, rRNA inh HTS -26.8*, AF4-AF9 inh -1.0 and AID977621 inconclusive.
Screening CC(=O)N1CCN(c2nc(-c3cccs3)nc3ccccc23)CC1 returned MITF act 0.3, Wnt bcat act 2.4, rRNA inh HTS -24.2*, AF4-AF9 inh -1.5 and AID977621 -2.9.
`Cc1cccc(C(=O)NCC(=O)N2CC=C(c3ccccc3)CC2)c1` gave MITF act 2.0, esBAF inh -2.8, Wnt bcat act 1.2, rRNA inh HTS -30.5*, AF4-AF9 inh 0.0, AID977621 0.374 and AID977628 inconclusive.
For O=C(CSc1nc(C2CC2)nc2ccccc12)Nc1ccccc1N1CCOCC1 the results were MITF act 7.7, Wnt bcat act -3.1, rRNA inh HTS -17.1*, AF4-AF9 inh -1.7, AID977621 -6.18 and AID977628 -7.29.
Screening O=C(CSc1ccccc1)Nc1cccc(NC(=O)c2ccco2)c1 returned MITF act -0.4, esBAF inh 8.2, Wnt bcat act -2.2, rRNA inh HTS -20.9*, AF4-AF9 inh inconclusive and AID977621 inconclusive.
`CCOc1ncccc1C(=O)OCC(=O)NCCCc1ccccc1` gave esBAF inh -2.8, Wnt bcat act -3.3, rRNA inh HTS -20.9*, AF4-AF9 inh -2.8, AID977621 -7.19 and AID977628 -12.9.
Screening COc1ccc(CC(=O)NCC2CCN(C(=O)C(=O)c3cc4ccccc4o3)CC2)cc1 returned Wnt bcat act -0.1, rRNA inh HTS 3.0 and AF4-AF9 inh 2.6.
O=C(CCC(=O)c1cccs1)NNC(=O)c1ccccc1Cl was read as MITF act 14.0, esBAF inh -7.3, Wnt bcat act -1.0, rRNA inh HTS 0.6 and AF4-AF9 inh -1.6.
For O=[N+]([O-])c1ccc2c(c1)nc1n2CCN(c2ccccc2)C1 the results were MITF act 48.6, Wnt bcat act 8.7, rRNA inh HTS 15.9 and AF4-AF9 inh 7.4.
